# Experimental data as given in PubChem BioAssay (NCI).
# About 83,000 compounds went through this panel and 20% of them were active in at least one assay; those are over-represented in the sample as a whole.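 For each line, cells grew in 96-well plates with the test compound present at a single concentration for 48 hours.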 Unmarked numbers belong to inactive results. Calls of active or inactive are those of the source. How the source made its calls: active means growth percent below 10; inactive means the rest.
# Test system: MDA-MB-468 breast
# Assay: NCI-60 one-dose screen, 48 h (100 = growth as untreated, 0 = no growth, -100 = all killed)
# Details: 10 µM unless noted
row,SMILES,growth
1,C(=C(\C1=NCCN1)n1cnc2ccccc21)/c1ccc2ccccc2c1,26.2%
2,O=NN(CCCl)C(=O)Nc1ccc(NC(=O)N(CCCl)N=O)cc1,96.4%
3,O=Nc1c(-c2c(O)[nH]c3ncccc23)[nH]c2ccccc12,28.4%
4,O=C(CSc1nc2ccccc2c(=O)n1-c1ccccc1)Nc1ccc(-c2nc3ccc([N+](=O)[O-])cc3[nH]2)cc1,81.5%
5,Cn1nc(C(F)(F)F)c(-c2cc(C(F)(F)F)cc(C(F)(F)F)c2)c1-c1ccc(OCc2ccc(Cl)cc2)cc1O,-5% (active)
6,CNC(=O)Nc1ccc(-c2ccc3ncnc(Nc4cccc(Cl)c4)c3c2)cc1,-29.2% (active)
7,C#CC(C(C)C)N(CCO)CCCC (stereo not given),103%
8,CCCNC(=S)N/N=C(\C)c1ccccn1,-26.3% (active)
9,NC(N)=N/N=C(/c1ccccc1)c1ccc(Cl)cc1,39.6%
10,Cc1ccc(-c2cc3nc(C(Cl)Cl)nc(-c4ccccc4)n3n2)cc1,-16.4% (active)
11,CC/C=C\C[C@H](F)C/C=C1/C(=O)C=C[C@@H]1C/C=C\CCCC(=O)OC,17.9%
12,Cc1cc(C)c(-c2c(O)c(Br)c(-c3c(C)cc(C)c(Br)c3C)c(O)c2Br)c(C)c1Br,48.9%
13,N#Cc1c(-c2ccccc2)cc(-c2ccccc2)n(CCCCCCC(=O)O)c1=O,88.9%
14,Cc1ccc(S(=O)(=O)Oc2ccccc2-c2ccccc2)cc1,-3.07% (active)
15,COc1ccc(-c2nc3ccc(-c4nnc(SCC(=O)Nc5ccc(C(C)=O)cc5)o4)cc3[nH]2)cc1,109%
16,O=C=NC(c1ccccc1)(c1ccccc1)c1ccccc1,118%
17,C=CCn1c(SCC(=O)Nc2ccc(C(=O)/C=C/c3ccc(OC)cc3)cc2)nnc1-c1ccccc1,93.9%
18,CS(=O)(=O)c1ccc2c(c1)c1c(n2Cc2ccc(Cl)cc2)CCCC1,50.4%
19,COc1ccc(C2CC(c3cccc(Nc4nc(Cl)nc5cc(OC)c(OC)cc45)c3)=Nc3c(N)nc(N)nc3N2)cc1 (stereo not given),92.3%
20,COc1ccc2nc3cc(Cl)ccc3c(NC(=O)CSc3ccc(Cl)cc3)c2c1,-81.7% (active)
21,Clc1ccc(/C=N\N=C\c2ccc(Cl)c(Cl)c2)cc1Cl,78.5%
22,N#Cc1c(-c2cccc([N+](=O)[O-])c2)nc(SCC(=O)c2ccc(Cl)cc2)[nH]c1=O,110%
23,COc1cc(/C=C2\CN(S(=O)(=O)c3ccc(C)cc3)C/C(=C\c3cc(CN4CCCC4)c(O)c(OC)c3)C2=O)cc(CN2CCCC2)c1O,-11.9% (active)
24,C/C(=C\CCc1ccoc1)CC/C=C(\C)CCCN1CCOCC1,5.68% (active)
25,CN(C)C/C=C/C(=O)Nc1cc2c(Nc3cccc(Cl)c3F)ncnc2cc1OCCOC(F)F,-44.6% (active)
